Results on five compounds are retold here after ChEMBL document CHEMBL1961873, “Compounds: GSK PKIS; Assays: Nanosyn kinase panel” (2012).

Assay [1] addresses T1, Serine/threonine-protein kinase D2 (Homo sapiens) (UniProt Q9BZL6).
T1 sequence (whole entry): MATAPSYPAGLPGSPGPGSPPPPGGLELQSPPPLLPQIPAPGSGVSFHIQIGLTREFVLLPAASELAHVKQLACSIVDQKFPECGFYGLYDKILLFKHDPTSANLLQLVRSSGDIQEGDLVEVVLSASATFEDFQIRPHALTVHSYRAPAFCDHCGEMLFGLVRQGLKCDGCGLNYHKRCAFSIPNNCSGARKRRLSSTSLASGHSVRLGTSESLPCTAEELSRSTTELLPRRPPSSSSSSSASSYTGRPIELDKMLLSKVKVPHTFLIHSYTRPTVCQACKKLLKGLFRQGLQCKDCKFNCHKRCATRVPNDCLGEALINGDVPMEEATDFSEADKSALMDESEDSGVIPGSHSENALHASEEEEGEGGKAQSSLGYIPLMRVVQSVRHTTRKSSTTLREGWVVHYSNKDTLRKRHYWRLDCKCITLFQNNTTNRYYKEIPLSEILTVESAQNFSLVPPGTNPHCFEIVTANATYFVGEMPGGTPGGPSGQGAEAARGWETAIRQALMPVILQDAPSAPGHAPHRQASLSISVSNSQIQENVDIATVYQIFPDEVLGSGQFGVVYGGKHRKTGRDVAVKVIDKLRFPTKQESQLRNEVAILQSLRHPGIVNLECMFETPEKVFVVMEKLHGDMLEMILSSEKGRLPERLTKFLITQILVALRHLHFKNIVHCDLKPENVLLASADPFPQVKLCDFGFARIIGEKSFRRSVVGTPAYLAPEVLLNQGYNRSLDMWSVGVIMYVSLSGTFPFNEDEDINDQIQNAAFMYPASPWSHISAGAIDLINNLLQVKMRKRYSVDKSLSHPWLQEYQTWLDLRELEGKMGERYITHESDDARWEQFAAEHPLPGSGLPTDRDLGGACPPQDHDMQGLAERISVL
As to conditions: at 1 µM.

Assay [2] has as its target T2, Serine/threonine-protein kinase D3 (Homo sapiens) (UniProt O94806).
T2 sequence (whole entry): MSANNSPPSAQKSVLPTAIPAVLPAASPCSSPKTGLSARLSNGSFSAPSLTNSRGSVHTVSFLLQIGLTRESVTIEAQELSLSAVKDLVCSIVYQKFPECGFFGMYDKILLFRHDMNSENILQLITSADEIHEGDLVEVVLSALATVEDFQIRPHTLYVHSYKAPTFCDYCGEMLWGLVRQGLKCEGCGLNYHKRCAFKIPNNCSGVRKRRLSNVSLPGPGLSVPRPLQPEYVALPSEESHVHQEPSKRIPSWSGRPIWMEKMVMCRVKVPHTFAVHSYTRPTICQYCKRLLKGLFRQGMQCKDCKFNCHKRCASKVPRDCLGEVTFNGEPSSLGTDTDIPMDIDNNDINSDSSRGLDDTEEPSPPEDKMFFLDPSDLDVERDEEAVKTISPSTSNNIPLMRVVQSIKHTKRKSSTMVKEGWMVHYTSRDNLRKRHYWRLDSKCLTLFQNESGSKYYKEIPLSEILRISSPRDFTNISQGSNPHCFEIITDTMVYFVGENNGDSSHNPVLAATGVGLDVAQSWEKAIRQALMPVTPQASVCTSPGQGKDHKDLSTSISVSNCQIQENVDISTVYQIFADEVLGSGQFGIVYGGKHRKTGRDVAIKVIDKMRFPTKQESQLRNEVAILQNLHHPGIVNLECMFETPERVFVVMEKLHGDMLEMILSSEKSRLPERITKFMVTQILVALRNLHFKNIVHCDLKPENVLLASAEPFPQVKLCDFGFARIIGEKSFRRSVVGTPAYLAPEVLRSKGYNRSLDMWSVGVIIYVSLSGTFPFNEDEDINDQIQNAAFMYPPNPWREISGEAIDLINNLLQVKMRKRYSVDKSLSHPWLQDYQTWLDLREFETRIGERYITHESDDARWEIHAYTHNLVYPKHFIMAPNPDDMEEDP
As to conditions: at 0.1 µM.

In assay [3] the target is T2, Serine/threonine-protein kinase D3 (Homo sapiens). As to conditions: at 1 µM.
For assay [4], the target named is T3, cGMP-dependent protein kinase 1 (Homo sapiens) (UniProt Q13976).
T3 sequence (whole entry): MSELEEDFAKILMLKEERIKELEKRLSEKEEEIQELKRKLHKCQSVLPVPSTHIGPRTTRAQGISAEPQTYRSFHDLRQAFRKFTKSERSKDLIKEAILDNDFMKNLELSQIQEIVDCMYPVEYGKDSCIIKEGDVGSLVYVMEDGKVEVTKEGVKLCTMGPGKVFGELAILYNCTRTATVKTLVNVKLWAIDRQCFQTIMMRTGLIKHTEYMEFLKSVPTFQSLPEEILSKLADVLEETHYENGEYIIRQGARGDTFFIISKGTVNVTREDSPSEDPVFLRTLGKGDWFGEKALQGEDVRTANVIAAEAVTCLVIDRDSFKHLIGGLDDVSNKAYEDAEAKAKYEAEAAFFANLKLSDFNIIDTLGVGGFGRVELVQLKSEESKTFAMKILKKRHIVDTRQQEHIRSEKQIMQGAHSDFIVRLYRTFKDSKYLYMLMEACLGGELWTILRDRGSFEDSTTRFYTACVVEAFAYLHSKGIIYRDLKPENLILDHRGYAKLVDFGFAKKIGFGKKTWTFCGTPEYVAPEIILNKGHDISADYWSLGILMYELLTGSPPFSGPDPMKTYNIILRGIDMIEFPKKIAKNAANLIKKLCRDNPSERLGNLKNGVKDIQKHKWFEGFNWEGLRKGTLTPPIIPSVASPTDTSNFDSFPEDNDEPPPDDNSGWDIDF
As to conditions: at 0.1 µM.

Assay [5] concerns the target T3, cGMP-dependent protein kinase 1 (Homo sapiens). Conditions: at 1 µM.
Assay [6] addresses T4, cGMP-dependent protein kinase 2 (Homo sapiens) (UniProt Q13237).
T4 sequence (whole entry): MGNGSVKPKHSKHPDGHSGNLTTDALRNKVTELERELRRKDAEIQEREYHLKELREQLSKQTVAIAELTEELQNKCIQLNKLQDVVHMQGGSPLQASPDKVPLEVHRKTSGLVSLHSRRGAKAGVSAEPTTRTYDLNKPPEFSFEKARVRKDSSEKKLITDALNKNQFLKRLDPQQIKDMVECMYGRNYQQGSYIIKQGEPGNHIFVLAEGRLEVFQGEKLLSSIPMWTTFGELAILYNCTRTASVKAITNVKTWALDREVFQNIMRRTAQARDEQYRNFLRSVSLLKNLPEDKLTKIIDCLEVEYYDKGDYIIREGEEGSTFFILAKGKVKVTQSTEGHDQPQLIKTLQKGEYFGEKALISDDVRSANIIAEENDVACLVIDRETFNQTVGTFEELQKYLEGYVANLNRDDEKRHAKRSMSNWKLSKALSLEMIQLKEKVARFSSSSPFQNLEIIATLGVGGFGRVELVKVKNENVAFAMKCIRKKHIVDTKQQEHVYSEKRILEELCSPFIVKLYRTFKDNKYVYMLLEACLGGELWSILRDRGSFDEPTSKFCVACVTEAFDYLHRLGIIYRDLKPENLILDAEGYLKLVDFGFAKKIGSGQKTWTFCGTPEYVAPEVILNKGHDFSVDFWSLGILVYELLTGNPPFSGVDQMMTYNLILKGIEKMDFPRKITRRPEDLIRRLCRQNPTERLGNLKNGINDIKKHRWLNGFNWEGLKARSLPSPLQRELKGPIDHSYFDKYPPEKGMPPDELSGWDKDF
Conditions: at 0.1 µM.

Assay [7] addresses T4, cGMP-dependent protein kinase 2 (Homo sapiens). Conditions: at 1 µM.
The target of assay [8] is T5, cAMP-dependent protein kinase catalytic subunit PRKX (Homo sapiens) (UniProt P51817).
T5 sequence (whole entry): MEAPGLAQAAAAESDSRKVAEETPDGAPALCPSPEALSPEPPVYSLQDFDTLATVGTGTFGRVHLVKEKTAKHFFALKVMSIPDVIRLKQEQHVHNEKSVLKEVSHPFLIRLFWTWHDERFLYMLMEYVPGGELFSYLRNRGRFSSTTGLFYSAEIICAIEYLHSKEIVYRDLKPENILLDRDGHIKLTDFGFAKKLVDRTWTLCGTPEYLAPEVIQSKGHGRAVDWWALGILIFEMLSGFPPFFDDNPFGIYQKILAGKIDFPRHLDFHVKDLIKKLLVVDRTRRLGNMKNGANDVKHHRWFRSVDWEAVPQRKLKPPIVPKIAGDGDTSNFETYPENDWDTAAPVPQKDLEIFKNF
Conditions: at 0.1 µM.

Assay [9] concerns the target T5, cAMP-dependent protein kinase catalytic subunit PRKX (Homo sapiens). Conditions: at 1 µM.
Assay [10] addresses Rho-associated protein kinase 1 (Homo sapiens) (UniProt Q13464). As to conditions: at 0.1 µM.
The target is the same in assay [11]. Conditions: at 1 µM.
In assay [12] the target is Rho-associated protein kinase 2 (Homo sapiens) (UniProt O75116). As to conditions: at 0.1 µM.
Sequence of Rho-associated protein kinase 2 (Homo sapiens) (O75116 whole entry, looked up): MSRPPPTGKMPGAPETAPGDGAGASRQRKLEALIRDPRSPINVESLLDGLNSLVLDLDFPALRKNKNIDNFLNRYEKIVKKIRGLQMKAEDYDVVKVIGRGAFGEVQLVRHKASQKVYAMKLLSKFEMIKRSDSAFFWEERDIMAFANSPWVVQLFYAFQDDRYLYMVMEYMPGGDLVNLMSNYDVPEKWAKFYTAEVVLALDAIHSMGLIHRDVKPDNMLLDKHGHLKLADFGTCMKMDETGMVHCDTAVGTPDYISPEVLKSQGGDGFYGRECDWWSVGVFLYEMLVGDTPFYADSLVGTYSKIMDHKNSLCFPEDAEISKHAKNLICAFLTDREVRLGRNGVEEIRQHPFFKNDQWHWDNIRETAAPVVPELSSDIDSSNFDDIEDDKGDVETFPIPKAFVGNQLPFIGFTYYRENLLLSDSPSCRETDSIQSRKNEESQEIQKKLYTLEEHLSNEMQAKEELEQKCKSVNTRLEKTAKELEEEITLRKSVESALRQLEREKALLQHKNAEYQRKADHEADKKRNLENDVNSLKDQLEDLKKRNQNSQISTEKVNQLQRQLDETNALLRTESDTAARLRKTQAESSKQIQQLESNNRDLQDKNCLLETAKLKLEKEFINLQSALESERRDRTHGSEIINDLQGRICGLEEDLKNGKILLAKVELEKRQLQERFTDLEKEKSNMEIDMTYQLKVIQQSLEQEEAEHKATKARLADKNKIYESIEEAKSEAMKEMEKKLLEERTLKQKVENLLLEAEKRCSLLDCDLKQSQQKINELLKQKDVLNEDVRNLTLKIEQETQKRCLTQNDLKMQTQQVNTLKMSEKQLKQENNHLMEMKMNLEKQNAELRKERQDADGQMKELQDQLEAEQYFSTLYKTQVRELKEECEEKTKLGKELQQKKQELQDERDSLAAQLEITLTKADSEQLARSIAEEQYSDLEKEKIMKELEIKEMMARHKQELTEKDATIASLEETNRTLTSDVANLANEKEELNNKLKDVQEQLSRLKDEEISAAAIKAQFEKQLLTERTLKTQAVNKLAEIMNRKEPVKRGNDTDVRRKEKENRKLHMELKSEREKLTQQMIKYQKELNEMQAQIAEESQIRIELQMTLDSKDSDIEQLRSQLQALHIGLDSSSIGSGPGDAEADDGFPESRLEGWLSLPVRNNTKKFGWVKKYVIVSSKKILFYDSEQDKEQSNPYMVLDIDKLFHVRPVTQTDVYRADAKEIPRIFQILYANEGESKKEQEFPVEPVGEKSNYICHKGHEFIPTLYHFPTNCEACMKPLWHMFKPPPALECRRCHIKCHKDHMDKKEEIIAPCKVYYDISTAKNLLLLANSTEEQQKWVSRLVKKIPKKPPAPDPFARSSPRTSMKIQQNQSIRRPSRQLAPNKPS
Assay [13] shares this target. Conditions: at 1 µM.
Assay [14] addresses Ribosomal protein S6 kinase alpha-1 (Homo sapiens) (UniProt Q15418). As to conditions: at 0.1 µM.
The target is the same in assay [15]. Conditions: at 1 µM.
Assay [16] deals with Ribosomal protein S6 kinase alpha-3 (Homo sapiens) (UniProt P51812). Conditions: at 0.1 µM.
For assay [17] the target is unchanged. Conditions: at 1 µM.
Assay [18] concerns the target Ribosomal protein S6 kinase alpha-2 (Homo sapiens) (UniProt Q15349). Conditions: at 0.1 µM.
The target is the same in assay [19]. Conditions: at 1 µM.
Assay [20] has as its target Ribosomal protein S6 kinase alpha-6 (Homo sapiens) (UniProt Q9UK32). As to conditions: at 0.1 µM.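 Further: reported value is the mean inhibition of RSK4, from the GSK PKIS kinase inhibitor screen.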

Each structure is given as a SMILES string. Where “and” joins values, the source holds several entries; their conditions need not be identical. Identical values can stand only once.

Sequence of Ribosomal protein S6 kinase alpha-2 (Homo sapiens) (Q15349 whole entry): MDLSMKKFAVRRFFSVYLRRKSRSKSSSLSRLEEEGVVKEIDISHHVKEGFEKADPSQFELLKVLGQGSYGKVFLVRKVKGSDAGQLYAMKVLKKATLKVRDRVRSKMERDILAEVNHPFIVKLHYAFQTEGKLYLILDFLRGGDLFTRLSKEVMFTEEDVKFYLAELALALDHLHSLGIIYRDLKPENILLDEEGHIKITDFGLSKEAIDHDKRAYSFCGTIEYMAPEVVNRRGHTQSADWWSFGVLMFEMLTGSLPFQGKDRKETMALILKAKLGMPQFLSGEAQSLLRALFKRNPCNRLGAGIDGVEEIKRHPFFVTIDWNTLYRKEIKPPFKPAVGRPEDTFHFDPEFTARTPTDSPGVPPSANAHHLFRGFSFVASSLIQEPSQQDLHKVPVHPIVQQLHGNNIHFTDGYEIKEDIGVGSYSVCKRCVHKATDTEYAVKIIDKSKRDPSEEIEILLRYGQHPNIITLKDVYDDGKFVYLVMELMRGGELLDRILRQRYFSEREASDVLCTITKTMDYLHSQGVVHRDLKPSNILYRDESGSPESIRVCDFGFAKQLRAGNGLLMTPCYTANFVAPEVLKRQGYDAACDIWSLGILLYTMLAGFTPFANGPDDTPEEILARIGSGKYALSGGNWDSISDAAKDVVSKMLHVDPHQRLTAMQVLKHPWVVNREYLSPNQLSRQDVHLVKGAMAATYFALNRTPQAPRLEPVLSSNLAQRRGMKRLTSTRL
Sequence of Ribosomal protein S6 kinase alpha-6 (Homo sapiens) (Q9UK32 whole entry): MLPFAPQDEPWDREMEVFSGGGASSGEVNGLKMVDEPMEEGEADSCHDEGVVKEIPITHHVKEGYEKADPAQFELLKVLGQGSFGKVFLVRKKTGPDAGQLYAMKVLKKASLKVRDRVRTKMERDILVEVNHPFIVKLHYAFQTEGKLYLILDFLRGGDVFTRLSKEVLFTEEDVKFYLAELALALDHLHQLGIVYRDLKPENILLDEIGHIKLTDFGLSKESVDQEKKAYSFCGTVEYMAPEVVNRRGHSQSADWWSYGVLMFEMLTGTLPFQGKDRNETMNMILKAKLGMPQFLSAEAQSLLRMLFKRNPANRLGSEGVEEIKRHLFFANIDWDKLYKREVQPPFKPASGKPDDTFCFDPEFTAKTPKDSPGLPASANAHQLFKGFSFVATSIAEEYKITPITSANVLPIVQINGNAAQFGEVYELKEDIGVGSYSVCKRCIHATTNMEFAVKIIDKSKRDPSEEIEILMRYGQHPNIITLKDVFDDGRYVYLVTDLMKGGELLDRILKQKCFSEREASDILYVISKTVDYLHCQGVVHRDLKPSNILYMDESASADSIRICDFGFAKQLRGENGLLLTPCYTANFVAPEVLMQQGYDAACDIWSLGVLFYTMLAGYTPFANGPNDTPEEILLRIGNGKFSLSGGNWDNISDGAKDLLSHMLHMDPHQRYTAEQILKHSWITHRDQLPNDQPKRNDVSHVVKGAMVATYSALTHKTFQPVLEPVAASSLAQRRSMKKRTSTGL
Sequence of Rho-associated protein kinase 1 (Homo sapiens) (Q13464 2-1354 limits assumed): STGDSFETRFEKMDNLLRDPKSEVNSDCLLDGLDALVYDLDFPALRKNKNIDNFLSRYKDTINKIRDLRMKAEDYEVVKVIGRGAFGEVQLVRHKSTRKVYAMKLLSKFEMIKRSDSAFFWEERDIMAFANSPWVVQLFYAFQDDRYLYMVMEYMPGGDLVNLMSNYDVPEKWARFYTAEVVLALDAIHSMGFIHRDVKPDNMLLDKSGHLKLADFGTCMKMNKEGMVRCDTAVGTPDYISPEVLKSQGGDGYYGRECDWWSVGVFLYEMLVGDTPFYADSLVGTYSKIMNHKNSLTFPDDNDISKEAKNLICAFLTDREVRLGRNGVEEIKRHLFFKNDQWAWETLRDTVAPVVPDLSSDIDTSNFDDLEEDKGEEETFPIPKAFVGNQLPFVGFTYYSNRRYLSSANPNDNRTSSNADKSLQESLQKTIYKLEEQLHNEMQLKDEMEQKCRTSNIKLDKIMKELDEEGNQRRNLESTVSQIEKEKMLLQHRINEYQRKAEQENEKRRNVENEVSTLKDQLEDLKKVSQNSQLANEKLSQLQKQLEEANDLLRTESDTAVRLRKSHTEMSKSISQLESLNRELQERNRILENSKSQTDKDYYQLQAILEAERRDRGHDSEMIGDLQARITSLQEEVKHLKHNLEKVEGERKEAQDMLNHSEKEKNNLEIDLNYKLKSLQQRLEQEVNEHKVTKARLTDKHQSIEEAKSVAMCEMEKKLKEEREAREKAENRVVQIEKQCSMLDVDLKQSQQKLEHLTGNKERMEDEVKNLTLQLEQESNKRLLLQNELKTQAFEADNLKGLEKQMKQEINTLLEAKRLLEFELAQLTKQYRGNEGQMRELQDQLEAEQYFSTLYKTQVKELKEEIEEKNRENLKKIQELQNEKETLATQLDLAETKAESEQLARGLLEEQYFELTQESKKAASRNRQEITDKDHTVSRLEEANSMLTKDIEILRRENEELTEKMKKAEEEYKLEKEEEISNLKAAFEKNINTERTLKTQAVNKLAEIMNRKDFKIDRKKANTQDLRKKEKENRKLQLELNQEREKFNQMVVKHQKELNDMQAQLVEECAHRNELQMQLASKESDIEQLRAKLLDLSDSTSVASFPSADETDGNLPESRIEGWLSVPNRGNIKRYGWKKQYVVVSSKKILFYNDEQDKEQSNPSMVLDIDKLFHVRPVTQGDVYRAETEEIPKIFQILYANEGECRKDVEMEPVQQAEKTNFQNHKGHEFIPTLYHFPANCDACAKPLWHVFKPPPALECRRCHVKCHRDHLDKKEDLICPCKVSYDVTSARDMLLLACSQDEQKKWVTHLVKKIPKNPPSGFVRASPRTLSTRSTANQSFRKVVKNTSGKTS
Sequence of Ribosomal protein S6 kinase alpha-1 (Homo sapiens) (Q15418 whole entry): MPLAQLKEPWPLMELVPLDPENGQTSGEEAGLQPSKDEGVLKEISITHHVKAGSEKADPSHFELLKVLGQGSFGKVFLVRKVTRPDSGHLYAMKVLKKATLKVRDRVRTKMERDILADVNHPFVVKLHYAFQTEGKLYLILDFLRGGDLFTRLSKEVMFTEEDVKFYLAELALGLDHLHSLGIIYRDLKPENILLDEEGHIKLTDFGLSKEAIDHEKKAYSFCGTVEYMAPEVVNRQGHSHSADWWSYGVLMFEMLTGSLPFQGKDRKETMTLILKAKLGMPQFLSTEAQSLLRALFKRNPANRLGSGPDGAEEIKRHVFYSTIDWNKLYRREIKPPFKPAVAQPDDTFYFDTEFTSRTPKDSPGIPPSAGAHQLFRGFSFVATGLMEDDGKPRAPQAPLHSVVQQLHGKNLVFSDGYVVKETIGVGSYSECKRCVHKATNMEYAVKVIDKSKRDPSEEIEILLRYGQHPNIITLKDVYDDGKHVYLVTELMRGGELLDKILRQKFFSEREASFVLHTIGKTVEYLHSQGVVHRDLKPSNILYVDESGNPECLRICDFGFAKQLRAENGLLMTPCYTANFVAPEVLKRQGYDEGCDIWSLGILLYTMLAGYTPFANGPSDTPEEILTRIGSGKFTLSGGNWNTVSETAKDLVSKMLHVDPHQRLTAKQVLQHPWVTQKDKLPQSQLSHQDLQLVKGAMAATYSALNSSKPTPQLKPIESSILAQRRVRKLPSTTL

As for `CC1=C(C(=O)Nc2ccc3[nH]nc(C)c3c2)C(c2ccc(C(F)(F)F)cc2)CC(=O)N1` (stereo not given), the inhibition (in general, the drop in the measured response relative to a control, in per cent) stood at 4.33% in assay [1]; 3.46% in assay [2]; 9.27% in [3]; 3.93% in [4]; 18.2% in assay [5]; 5.55% in [6]. For the same compound, the inhibition in assay [7] worked out at 40.2%; in [8] it was 7.3%; in [9], 47%; in [10], 67.8%; in [11], 89.8%; in assay [12], 70.3%. For the same compound, the inhibition in [13] came out at 83.8%; in assay [14], 2.72%; in assay [15], 11.3%; in assay [16], 1.64%; in assay [17] it was 17.2%; in assay [18], 1.77%. Besides, the results for the inhibition in assay [19] and in assay [20] were 9.89% and 3.48%, respectively.

With `Nc1nonc1-c1nc2cnccc2n1C1CC1`, the inhibition is 18.3% and 17.4% in assay [1]; 5.14% and 1.26% in [2]; 21.9% and 19.9% in assay [3]; 13.6% and 15.4% in [4]; 50.7% and 56.1% in assay [5]; 36.7% and 40.2% in [6]. In addition, the inhibition in [7] is 65.8% and 69.3%; in [8] it was 3.44% and 4.71%; in assay [9] it was 23.7% and 26.4%; in assay [10], 43.6% and 46.2%; in assay [11] it was 79.3% and 77.8%; in assay [12], 56.4% and 54.3%. The inhibition in [13] was 81% and 77.9%; in [14], 66.3% and 63.6%; in assay [15] it was 84.2% and 79.4%; in [16], 46.1% and 47%; in assay [17], 79% and 75.8%; in [18] it was 67% and 69.5%. For the same compound, the inhibition in [19] is 90.9% and 91.2%; in assay [20], 10.3% and 11.7%.

Regarding `CS(=O)(=O)Nc1ccc(-c2ccc3c(NC(=O)C4CC4)n[nH]c3c2)cc1`, the inhibition came out at 5.01% in assay [1]; 3.46% in assay [2]; 6.13% in [3]; 2.24% in [4]; 3.26% in assay [5]; 1.29% in assay [6]. The inhibition was 2.97% in [7]; 1.03% in [8]; -0.97% in assay [9]; 0.87% in assay [10]; 1.98% in assay [11]; 0.25% in assay [12]. Moreover, the inhibition in assay [13] was -0.32%; in assay [14] it was 1.25%; in assay [15] it was 1.36%; in [16] it was 0.62%; in assay [17], 0.96%; in assay [18], 0.73%. Moreover, the inhibition was 3.79% in [19] and 1.37% in assay [20].

As to `CN1CCC(C(=O)Nc2n[nH]c3nc(-c4ccc(O)cc4)c(Br)cc23)CC1`, the inhibition in [1] was 4.6% and 3.02%; in assay [2], 1.49% and 1.43%; in assay [3] it was 3.3% and 2.68%; in [4] it was 2.6% and 0.38%; in [5], 8.03% and 6.39%; in assay [6], 2.67% and 0.36%. Moreover, the inhibition in [7] is 8.41% and 4.33%; in assay [8], 3.06% and 1.23%; in assay [9] it was 6.6% and 1.62%; in assay [10] it was 1.28% and -0.29%; in [11], 2.13% and -0.83%; in assay [12] it was 3.65% and -0.14%. Also, the inhibition in assay [13] was 7.61% and 0.92%; in assay [14], 2.66% and 0.77%; in [15], 5.58% and 0.84%; in [16], 2.78% and 0.04%; in [17], 6.6% and 1.92%; in assay [18], 3.56% and 2.99%. The inhibition in [19] was 7.9% and 6.17%; in [20], 2.77% and 0.98%.

For `O=C(O[C@H]1CN[C@H](C#Cc2cc3ncnc(Nc4ccc5c(ccn5Cc5cc(F)ccc5F)c4)c3s2)C1)N1CCOCC1`, the inhibition in assay [1] was determined as 5.35%; in assay [2] it was 5.21%; in assay [3], 6.35%; in assay [4], 2.6%; in assay [5] it was 3.55%; in assay [6], 2.56%. For the same compound, the inhibition stood at 3.72% in [7]; 2.19% in [8]; 2.67% in assay [9]; 0.77% in [10]; 3.4% in assay [11]; 2.86% in [12]. The inhibition in assay [13] came out at 5.23%; in [14], 1.53%; in [15], 1.62%; in [16], 0.96%; in [17], 0.89%; in assay [18] it was 3.56%. For the same compound, the inhibition in assay [19] came to 2.57%; in assay [20], 1.53%.
